The list is not random: actives were taken first. Their share in the collection is about 6%.
BCR signal inh: blocks chronic active B-cell receptor signaling; ABC-DLBCL IkBa-CBG/CBR reporter, luminescence ratio, 4 h; Potency, µM (series often up to 46.1 µM), actives largely listed as inhibitors; 340,000 compounds, 0.05% hits; AID 493014; active = well fitted inhibition curve with a large enough effect in the signal ratio, with a control signal flat, not every such curve was filed as active; inconclusive = small, poorly fitted or top-dose-only effect, or effect the other way, or a change in a side signal; the % refers to the signal ratio
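Concentration-response series (up to 46 uM) were applied to TMD8 dual-reporter cells for 4 h at 37C with doxycycline. Green/red ratio, after filter-overlap correction, defined %Activity; red signal alone was normalised to basal cells and zero luminescence.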
D1 agonist: human D1 receptor agonism | HEK293 T-REx D1 cells, calcium flux, agonist mode | activation, % at 2 µM | 360,000 compounds, 1% hits | AID 504660; in the data active = activation above about 30%
Target sequence (P21728 whole entry, looked up): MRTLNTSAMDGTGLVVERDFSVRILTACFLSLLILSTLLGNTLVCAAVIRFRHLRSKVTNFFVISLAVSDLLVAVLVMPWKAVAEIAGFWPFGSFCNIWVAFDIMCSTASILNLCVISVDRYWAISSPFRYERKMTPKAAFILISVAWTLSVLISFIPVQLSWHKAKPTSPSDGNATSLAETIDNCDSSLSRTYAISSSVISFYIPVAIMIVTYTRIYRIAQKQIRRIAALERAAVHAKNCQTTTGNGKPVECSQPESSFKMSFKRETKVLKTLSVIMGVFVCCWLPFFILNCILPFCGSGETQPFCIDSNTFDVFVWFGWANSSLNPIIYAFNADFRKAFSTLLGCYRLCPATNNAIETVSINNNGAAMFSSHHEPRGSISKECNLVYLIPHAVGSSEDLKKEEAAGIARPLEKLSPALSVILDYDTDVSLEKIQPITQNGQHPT
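Inducible HEK293 T-REx D1 cells, force-coupled to calcium signalling, were plated at 4000 cells/well with tetracycline and held overnight at 30 C. After no-wash calcium dye loading, compound-evoked calcium rise over 180 s flagged agonists.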
D1 potentiator: enhances dopamine response at the human D1 receptor; AID 504651; P21728; HEK293 TREx D1 cells, calcium flux, dopamine EC20 potentiation; potentiation, % at 10 µM; 360,000 compounds, 0.036% hits; in the data active = potentiation above about 30%
D3 antag: antagonists of human D3 dopamine receptor; D3R cells, DiscoveRx beta-arrestin luminescence, antagonist mode; hits give low values; P35462; AID 652054; max response, negative = inhibition, %; 360,000 compounds, 2.5% hits; in the data active = max response below about -50%; inconclusive = no clear call, values can overlap the other calls
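Cells expressing the human receptor were seeded at 1500 cells/well, incubated overnight at 37 degrees C in 5% CO2, then exposed to library compounds with dopamine controls for 90 minutes at 37 degrees C before luminescent detection.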
D1 antagonist: antagonists of human D1 dopamine receptor; HEK293 TREx D1 cells, calcium flux, dopamine EC80; hits give low values; activity change, negative = inhibition, % at 10 µM; 360,000 compounds, 3.2% hits; AID 504652; in the data active = activity change below about -30%
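Inducible Hek293 Trex D1 cells (tetracycline, overnight, 30 C). Calcium dye 30–90 min RT. Antagonist mode: EC80 dopamine added after 180 s compound read.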
DRD3 agonist: agonists of human D3 dopamine receptor; 410,000 compounds, 0.58% hits; D3R DiscoveRx beta-arrestin cells, luminescence, 90 min; AID 652048; max activation, %; P35462; in the data active = max activation above about 30%
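Agonist mode: compounds and dopamine controls were applied to plated cells for 90 min at 37 degrees C after an overnight attachment at 1500 cells/well. Luminescent read-out followed 30 - 60 minutes at room temperature with DiscoveRx detection reagent.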
A number is an active result; 0 = inactive; ? = inconclusive; - = no result shown.

SMILES	BCR signal inh	D1 agonist	D1 potentiator	D3 antag	D1 antagonist	DRD3 agonist
O=c1[nH]c(=S)n(C2CC2)c(O)c1C=NCCN1CCOCC1	0	0	0	0	0	0
CCCCn1c(O)c(/C=C/C=C/C=Nc2ccccc2)sc1=S	?	0	0	0	-31	0
Clc1ccc2c(c1)C(c1ccccc1Cl)=NCc1nnc(N3CCN(CCSc4ccccc4)CC3)n1-2	0	0	0	0	0	0
CCOc1ccc(CN(CCc2ccc3c(c2)OCO3)Cc2ccc(OC)c(Br)c2)cc1	-	0	0	-	0	0
O=C(Nc1ccc2c(c1)OCO2)c1cccn(Cc2ccc(F)cc2)c1=O	?	0	0	-	-	0
Oc1cccc[c]1[Hg][Cl]	-	-	-	-	-	0
CC1=NN(c2ccccc2)C(=O)C1/C=C1\C(=O)NC(=O)N(c2cc(C)cc(C)c2)C1=O (stereo not given)	?	0	0	0	0	0
O=C(CCl)c1ccc(Cl)cc1Cl	-	-	-	-	-	0
CNCC(=O)c1ccc(O)c(O)c1	-	-	-	-	-	61
O=C(Nc1cccc(Cl)c1)OC1CN2CCC1CC2 (stereo not given)	?	0	0	0	-38	0
C=C(C)CN1CC[C@]23c4c5ccc(O)c4O[C@H]2c2[nH]c4ccccc4c2C[C@@]3(O)C1C5	?	0	0	-	-80	-
CN1CN(c2ccccc2)C2(CCN(CCCSc3ccccc3NC(=O)/C=C/c3ccccc3)CC2)C1=O	-	-	-	-107	-	0
O=C(Nc1ccccc1Cl)OC1CN2CCC1CC2 (stereo not given)	0	0	0	0	-38	0
O=C(Nc1ccccc1F)OC1CN2CCC1CC2 (stereo not given)	0	0	0	0	0	0
C[C@@H](CO)NC(=O)[C@@H]1C=C2c3cccc4[nH]cc(c34)C[C@H]2N(C)C1	-	-	-	-	-	38
Clc1ccc2c(c1)C(c1ccccc1Cl)=NCc1nnc(N3CCN(CCOc4ccccc4)CC3)n1-2	?	39	0	0	0	54
CCOP(=O)(Cc1ccc(C(C)(C)CC(C)=O)o1)OCC	?	0	0	0	0	0
C=CCn1c(O)c(C=Nc2ccc(N(CC)CC)cc2)c(=O)[nH]c1=O	?	31	0	0	0	0
CC(C(=O)c1cn(C)c2ccccc12)c1ccccc1 (stereo not given)	?	0	0	-70	0	0
CCN[C@H](C)Cc1cccc(C(F)(F)F)c1	-	-	-	-	-	0
CC(C)Sc1nnc([C@@H](N)Cc2ccccc2)o1	?	75	0	0	0	0
Cn1cc(C(=O)N2CCCCC2)c2ccccc21	0	0	0	0	-30	0
O=C(OCC(=O)c1ccc([N+](=O)[O-])cc1)/C(=C/c1ccc(Cl)cc1)NC(=O)c1ccccc1	0	0	0	0	-34	0
O=C(Nc1ccc(Cl)cc1)OC1CN2CCC1CC2 (stereo not given)	?	30	0	0	0	0
Cc1cc(OCc2nn[nH]n2)c2c3c(c(=O)oc2c1)CCCC3	0	0	0	0	0	0
SMILES	BCR signal inh	D1 agonist	D1 potentiator	D3 antag	D1 antagonist	DRD3 agonist
CCC1(c2cnc[nH]2)Cc2ccccc2C1	-	-	-	-	-	0
C[C@H](N)[C@H](O)c1ccc(O)c(O)c1	-	-	-	-	-	0
CN1C(=O)C(=Cc2ccc(N3CCOCC3)o2)C(=O)N(C)C1=O	0	45	0	0	0	0
C[C@@H]1[C@H](O)[C@@H](C)/C=C/C=C/CC/C=C/C=C/C=C/C=C/[C@H](O[C@H]2O[C@@H](C)[C@H](O)[C@@H](N)[C@H]2O)CC2O[C@](O)(C[C@@H](O)[C@H](O)CC[C@@H](O)C[C@@H](O)C[C@@H](O)CC(=O)O[C@H]1C)C[C@H](O)[C@H]2C(=O)O	-	-	-	-	-	0
CNC(=O)Oc1ccccc1C(=O)Nc1ccccc1	-	-	-	-	-	0
Cc1cc(OCc2ccc([N+](=O)[O-])cc2)c2c3c(c(=O)oc2c1)CCCC3	0	0	0	0	-30	0
Cc1cccc(NC(=O)C2CCCN2C(=O)Oc2ccccc2)c1C (stereo not given)	?	0	0	0	0	0
CNCC(=O)c1ccccc1	-	-	-	-51	-	0
CN1C(=O)[C@@H](NC(=O)c2cc3ccccc3[nH]2)N=C(c2ccccc2)c2ccccc21	-	-	-	-	-	0
CC1(C)OC(c2ccccc2)=C/C(=C/C=C2C(=O)NC(=S)NC2=O)O1	?	0	0	0	0	0
CCN(CC)c1ccc(N=Cc2c(O)n(-c3ccc(Cl)cc3)c(=O)[nH]c2=O)cc1	0	0	0	0	-38	0
CCOC(=O)[C@]12Cc3c(cc(OC)c(OC)c3OC)[C@H]1N(C)C(=O)c1ccccc12	-	-	-	-63	-	0
CN1/C(=C\C=C2C(=O)NC(=S)NC2=O)C(C)(C)c2ccccc21	0	484	0	0	0	0
OC(O)C(Cl)(Cl)Cl	-	-	-	-	-	0
C=CCn1c(O)c(C=Nc2ccc(F)cc2)c(=O)[nH]c1=O	0	0	0	0	0	0
O=C(COC(=O)Cc1ccccc1)NNC(=O)c1ccc([N+](=O)[O-])cc1	0	0	0	0	0	0
c1cncc(CNC2=NCCCCC2)c1	0	0	0	0	-47	0
CN(CC(=O)Nc1ccccc1C(F)(F)F)C(=O)Cn1c(=O)oc2ccccc21	?	0	0	0	0	0
CCOC(=O)[C@]12Cc3cc(OC)ccc3[C@H]1N(C1CCCCC1)C(=O)c1ccccc12	-	-	-	-64	-	0
Nc1[nH]n(-c2ccccc2)c(=O)c1N=Nc1ccc2ncsc2c1	?	0	0	0	0	0
CCNC1(c2cccs2)CCCCC1=O (stereo not given)	-	-	-	-	-	0
CCOC(=O)[C@]12Cc3cc(Cl)ccc3[C@H]1N(C1CCCCC1)C(=O)c1ccccc12	-	-	-	-80	-	0
CCCCNC(C)(C)[P+](=O)O	-	-	-	-	-	0
Cn1cc(C(=O)c2ccccc2)c2ccccc21	0	0	0	0	0	0
CC(=O)O/C(=C1\CC2C3CC=C4CC(OC(C)=O)CCC4(C)C3CCC2(C)C1=O)C(F)(F)F (stereo not given)	-	-	-	-70	-	0
SMILES	BCR signal inh	D1 agonist	D1 potentiator	D3 antag	D1 antagonist	DRD3 agonist
C=C1C2C[C@H](O)C(C)(C)[C@@]2(O)[C@H](O)C[C@]23C[C@@](C)(O)[C@H](CC[C@H]12)[C@H]3OC(C)=O (stereo not given in full)	0	0	0	0	-34	0
O=c1[nH]c(=O)n(C2CCCCCC2)c(O)c1C=NCCCN1CCOCC1	0	0	0	-61	0	0
CCN(CC)c1ccc(N=Cc2c(O)n(-c3ccc(OC)cc3)c(=O)[nH]c2=O)cc1	0	0	0	0	0	0
O=C(Cn1nc(-c2ccc(Cl)cc2)ccc1=O)N1CCC2(CC1)OCCO2	0	0	0	0	-35	0
CCOC(=O)[C@]12Cc3cc(Cl)ccc3[C@H]1N(C)C(=O)c1ccccc12	-	-	-	0	-	0
CCCCn1c(O)c(C=Nc2c(C)n(C)n(-c3ccccc3)c2=O)c(=O)[nH]c1=O	0	0	0	0	0	0
